Rows were chosen to be rich in hits. Some 3.3% of all compounds tested hit in one or more screens of this group.
Jurkat NFkB inh: lowers PMA/ionomycin-induced NF-kB signal in Jurkat cells; AID 435003; 0.53% of 330,000 active; inhibition, % at 4 µM; PMA/ionomycin-induced NF-kB luciferase reporter, luminescence; in the data active means inhibition above about 50%
Gli-Sufu block: Gli-Sufu pathway antagonism; Sufu-KO-LIGHT fibroblasts, Gli luciferase reporter luminescence; inhibition, % at 5 µM; 0.74% of 340,000 active; AID 588413;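 active means inhibition above about 55%, limit read from the data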;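 further: 0% = DMSO-treated cells and 100% = wells with medium but no cells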
697 NFkB inh: inhibitors of the PMA/ionomycin-induced NF-kB reporter in 697 B cells; 697 B-cell NF-kB luciferase reporter, 16 h; inhibition, % at 4 µM; 0.33% of 330,000 active; in the data active means inhibition above about 35%
SMARCA2 activ: increases SMARCA2 function in MMTV reporter cells | activation, % at 9.1 µM | MG213 cells, MMTV-luciferase reporter, dexamethasone, overnight | 1% of 370,000 active; in the data active means activation above about 7.8%;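 further: 0% = vehicle wells and 100% = reference activator wells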
esBAF inh: inhibitors of esBAF chromatin remodeling in mouse ES cells | 2% of 350,000 active | reporter increase, % at 12.5 µM | Bmi1-luciferase knock-in reporter, 24 h; 100% = twice the neutral-well signal; in the data active means activation above about 40%;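 further: 0% = median of the plate's neutral control wells and 100% = double that signal; a rise in the Bmi1 reporter signal indicates esBAF inhibition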
Jurkat NFkB conf: inhibitors of the PMA/ionomycin-induced NF-kB reporter in Jurkat cells, retest | shares compounds with Jurkat NFkB inh | Jurkat NF-kB luciferase, 16 h | inhibition, % at 4 µM | 27% of 2,700 active | AID 435020;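 active means inhibition reaching about 45% at 4 µM in either replicate, limit read from the data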;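 further: plate controls were PMA/ionomycin stimulated DMSO wells for no effect and unstimulated DMSO wells for full effect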
697 NFkB conf: inhibitors of the PMA/ionomycin-induced NF-kB reporter in 697 B cells, retest. shares compounds with 697 NFkB inh. 697 B-cell NF-kB luciferase, 16 h. inhibition, % at 4 µM. 35% of 2,000 active. AID 449746; in the data active means inhibition mostly above about 28%, no sharp cut-off; inactive means mostly below about 22%
* marks the source's active call; other numbers are inactive results; i = inactive; ? = inconclusive; . = no result given.

SMILES | Jurkat NFkB inh | Gli-Sufu block | 697 NFkB inh | SMARCA2 activ | esBAF inh | Jurkat NFkB conf | 697 NFkB conf
CCCNC(=O)N[C@@H]1CC[C@H](CC(=O)NC2CCC2)O[C@H]1CO | . | . | . | . | 3 | . | .
Cc1ccccc1-c1cc(=O)c2ccccc2o1 | 8 | -2 | -10 | 2 | 23 | . | .
COc1ccc(O)c(C(=O)CC(=O)c2ccc(F)cc2)c1 | -133 | -110 | -296 | 1 | . | . | -303
CN(C)/C=C1\N=C(c2ccccc2)OC1=O | -7 | -19 | -8 | 0 | 22 | . | .
Cc1ccc(S(=O)(=O)N[C@@H]2CC[C@H](CC(=O)N3CCc4ccccc4C3)O[C@H]2CO)cc1 | . | . | . | . | 3 | . | .
O=C(CSc1nnc(-c2ccccc2F)o1)NC1CC1 | -17 | -2 | -36 | 1 | 20 | . | .
Cc1cc(NNC(=O)Nc2cccc(Cl)c2)nc2c1c(C)nn2C | 53* | . | 58* | . | . | 56* | 56*
C#CC(=O)N(c1ccc(OC)cc1OC)C(C(=O)NC1CCCC1)c1cccs1 (stereo not given) | 90* | 57* | 97* | -8 | 49 | 67* | 104*
O=C(NNC(=O)C12CC3CC(CC(O)(C3)C1)C2)c1ccccc1O | -7 | -12 | -3 | -2 | -2 | . | .
O=C(/C=C/Nc1ccccc1)c1ccccc1 | -191 | -105 | -261 | 5 | 5 | -59 | -185
CCCCCCCCCCOC(=O)Cn1c(COc2ccccc2OC)[n+](C)c2ccccc21 | 57* | 85* | 39* | -10 | -26 | 60* | 53*
O=C(O)C[C@H]1C=C[C@@H](NC(=O)Nc2ccccc2)[C@H](CO)O1 | . | . | . | . | -2 | . | .
Cc1ccc(CNc2ccc3c(c2)nc(C)n3C)cc1 | -156 | -48 | -201 | 5 | -6 | -59 | .
Cc1ccc(/C(N)=N/OC(=O)c2ccc(C)cc2Cl)cc1 | -193 | -30 | -310 | 3 | . | -10 | -288
C=CCOc1ccccc1CN(C(=O)CCl)c1ccc2c(c1)OCO2 | -3 | 14 | 42* | -8 | -6 | . | 32*
O=C(Oc1ccc(Cl)c2ccccc12)N1CCCCC1 | -32 | -12 | -48 | 3 | 38 | . | .
Cc1noc(C)c1NC(=O)N(C)C[C@H]1OCCCC[C@@H](C)Oc2ccc(NC(=O)c3ccncc3)cc2C(=O)N([C@@H](C)CO)C[C@@H]1C | . | . | . | . | -1 | . | .
COc1ccc(OCc2cc(C(=O)NC3Cc4ccccc4C3)no2)c(Cl)c1 | 55* | -19 | -23 | -1 | -7 | 23 | .
O=C(NCc1ccccc1)[C@@H]1N[C@@H]2c3ccc(-c4ccccc4)c(=O)n3C[C@@H]2[C@H]1CO | . | . | . | . | 0 | . | .
COCc1ccc(C(=O)N2CCC(CCC(=O)Nc3cccc(C)c3)CC2)s1 | 19 | 9 | 39* | -5 | -55 | . | 17
COc1ccc(Cn2c(C3CC3)nc3ccc(NC(=O)C4CC4)cc3c2=O)cc1 | -161 | -115 | -290 | 5 | 67* | -109 | -257
CC[n+]1c(C=C2C=C(C)OC(C)=C2)sc2ccccc21 | 87* | 85* | 53* | -7 | 0 | 75* | 69*
CCCC(=O)Nc1ccc(-c2nc3cc(C)ccc3o2)cc1 | -168 | -94 | -379 | -1 | . | -96 | -363
O=C(CCl)N=c1sccn1Cc1ccc(Cl)cc1Cl | 97* | 95* | 98* | -5 | . | 69* | 102*
COc1cc2c(C#CCCO)c(-c3ccc(C#N)cc3)oc(=O)c2cc1OC | -7 | 2 | 7 | 2 | -6 | . | .
SMILES | Jurkat NFkB inh | Gli-Sufu block | 697 NFkB inh | SMARCA2 activ | esBAF inh | Jurkat NFkB conf | 697 NFkB conf
CCOC(=O)CSc1nc2cc3c(cc2cc1C#N)OCCO3 | -173 | 17 | -356 | 3 | . | -101 | -208
CC(C)c1ccc(-c2nnn(CCC(=O)O)n2)cc1 | 60* | 40 | 71* | . | -77 | 62* | 70*
O=C(CCN1C(=O)c2ccccc2C1=O)Nc1ccc(-c2nc3ccccc3s2)cc1 | -165 | -81 | -294 | 6 | . | -95 | -126
Oc1c(N=Nc2nn[nH]n2)ccc2ccccc12 | . | . | . | 1 | . | . | .
COc1ccc(-c2csc(-n3ncc(C(=O)O)c3C(F)(F)F)n2)cc1 | -24 | -15 | -59 | 6 | ? | . | .
O=C(CCl)N=c1sccn1Cc1ccccc1Cl | 91* | 3 | 104* | -13 | . | 71* | 94*
Cc1ccc(Nc2nc(-c3c(C)nc4ccccn34)cs2)cc1 | 83* | 62* | -396 | -7 | . | 62* | -54
O=C(/C=C/c1ccc2c(c1)OCO2)Nc1nc2ccccc2s1 | -168 | -93 | -162 | 0 | . | -65 | .
COc1ccc2cc3cc(C(=O)N4CCCCC4C)oc3nc2c1 (stereo not given) | -156 | -97 | -234 | 4 | 14 | -125 | .
O=C(Oc1ccc2ccccc2c1Cl)N1CCCC1 | -154 | -99 | -386 | 7 | 9 | -101 | -337
COc1cc(NC(C)CCCN)c2ncccc2c1 (stereo not given) | 65* | 19 | 44* | -12 | -11 | 36 | 38*
Cc1ccc(C(=O)CCNc2ccc(F)c(Cl)c2)o1 | 73* | 43 | -27 | -1 | . | -1 | .
Cc1ccc(N=Cc2cccc(O)c2O)c(C)c1 | 4 | . | -29 | -1 | 0 | . | .
O=C(Nc1nc2ccc(F)cc2s1)c1cccs1 | -192 | -71 | -238 | -1 | . | -118 | .
Cc1ccsc1C(=O)C1CCCN(Cc2cn(C)nc2-c2ccccc2)C1 (stereo not given) | -3 | 22 | 3 | -1 | . | . | .
C[C@H](CO)N1C[C@H](C)[C@H](CN(C)C(=O)Nc2cccc3ccccc23)Oc2ccc(NC(=O)Nc3ccc4c(c3)OCO4)cc2CC1=O | . | . | . | . | 1 | . | .
Cc1ccc(CNc2ccc3c(c2)ncn3C(C)(C)C)cc1 | -161 | -80 | -160 | 2 | 16 | -22 | .
O=C(Cc1nc(=O)c2ccccc2s1)Nc1ccccc1 | -208 | -124 | -318 | 6 | 62* | -148 | -256
Cc1ccn2c(C(=O)c3ccc(Cl)cc3)cnc2c1 | -147 | -85 | -259 | 5 | . | . | -145
O=C(Nc1ccc2nc3n(c(=O)c2c1)CCCCC3)c1c(F)ccc([N+](=O)[O-])c1F | 73* | -2 | -326 | -14 | -85 | 35 | -227
CCOc1ccc2nc(NC(=O)c3ccoc3C)sc2c1 | -168 | 4 | -374 | 3 | -52 | -106 | -322
Cc1ccc(S(=O)(=O)N(C)C[C@@H]2OCCCC[C@@H](C)Oc3ccc(NS(=O)(=O)c4ccc(Cl)cc4)cc3C(=O)N([C@@H](C)CO)C[C@@H]2C)cc1 | . | . | . | . | 5 | . | .
Cc1cc(C)c2c(N)c(C(=O)Nc3ccc(C)c(C)c3)sc2n1 | -183 | -88 | -258 | 3 | -22 | -104 | -198
